FLuc counter – firefly luciferase modulation, counter-screen for miR-21 project; P08659; purified FLuc, Km substrates, luminescence inhibition; Potency, µM (series often up to 57.5 µM), without a hit: top-dose activity change, negative = inhibition, actives largely listed as inhibitors; 6.9% of 360,000 active; AID 588342;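 note: plate controls were vehicle for no effect and reference inhibitor for full effect; nearly all actives have a fitted effect of over 55% in size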
Target sequence (P08659 whole entry, looked up): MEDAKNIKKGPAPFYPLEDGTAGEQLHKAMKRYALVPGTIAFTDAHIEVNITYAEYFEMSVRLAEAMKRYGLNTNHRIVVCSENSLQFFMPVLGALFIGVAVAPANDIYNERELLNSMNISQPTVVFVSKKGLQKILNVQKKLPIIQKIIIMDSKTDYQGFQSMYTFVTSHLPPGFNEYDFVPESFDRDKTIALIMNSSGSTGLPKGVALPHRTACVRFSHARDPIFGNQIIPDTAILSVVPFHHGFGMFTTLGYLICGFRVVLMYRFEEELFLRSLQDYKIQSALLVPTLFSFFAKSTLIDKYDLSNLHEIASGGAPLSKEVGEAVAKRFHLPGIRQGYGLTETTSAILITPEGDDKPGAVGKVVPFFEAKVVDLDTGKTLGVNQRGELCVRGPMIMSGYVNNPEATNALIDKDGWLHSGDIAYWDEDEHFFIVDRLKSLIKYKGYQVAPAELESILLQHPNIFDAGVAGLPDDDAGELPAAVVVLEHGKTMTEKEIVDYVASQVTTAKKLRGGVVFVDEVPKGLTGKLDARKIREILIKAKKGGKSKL
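Purified P. pyralis luciferase (10nM final) with 10uM D-luciferin and 10uM ATP (Km levels) in 50mM Tris acetate pH 7.5, 10mM Mg acetate, 0.01% Tween-20, 0.05% BSA; qHTS 6-point titration, ~60 µM downward; luminescence read.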
ELG1 genotox – genotoxicity induction in ELG1-luciferase HEK293T cells. Potency, µM (top dose mostly 46 µM), for the others: at the highest dose activity change, positive = activation, most hits filed as activators. 1.3% of 330,000 active. AID 504466. HEK293T ELG1-luciferase reporter, luminescence, 16 h; note: % of control where 0% means no effect; nearly all actives have a fitted effect of over 60% in size
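Quantitative HTS format in 1536-well plates. HEK293T ELG1-luciferase reporter cells receive test compound and are incubated 16 hr at 37 °C, 5% CO2; ONE-Glo added, 30 min room temperature, then luminescence read.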
SMN2 splice enh – enhancers of SMN2 splice variant expression. HEK293 SMN2-luciferase splicing reporter, luminescence, 30-36 h. 2.8% of 210,000 active. Potency, µM (top dose mostly 46.1 µM), for inactives: at the top dose activity change, positive = activation, usual class: activators; note: % of control where 0% means no effect; nearly all actives have a fitted effect of over 55% in size
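HEK293 cells carry an SMN2 minigene-luciferase reporter in which exon 7 inclusion puts luciferase in frame. Cells were seeded at 2000 cells/well, attached for 10-12 hours, then exposed to compounds for 30-36 hours at 37C before ONE-Glo luminescence.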
KinaseGlo FLuc – Kinase-Glo luciferase inhibition (counter-screen); Kinase-Glo luciferase, ATP luminescence, 8 min; Potency, µM (titrated, usually from 38.3 µM), without a hit: top-dose activity change, negative = inhibition, usual class: inhibitors; 0.28% of 200,000 active; AID 1379; note: % is set by controls: 0 for no effect and ±100 for the full control effect; nearly all actives have a fitted effect of over 60% in size
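Light output from Kinase-Glo luciferase with luciferin and 10 uM ATP in 50 mM imidazole pH 7.2, KCl, MgCl2, Tween 20, BSA; compound pin-delivered, 8-min ambient incubation, then luminescence read.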
Rab9 promoter act – activates the Rab9 promoter. Huh7 Rab9 promoter-luciferase reporter, luminescence, 24 h. 2.8% of 320,000 active. AID 485297. Potency, µM (series often up to 9.22 µM), inactives show at the highest dose activation, negative = inhibition, hits mostly activators; note: % of control where 0% means no effect; nearly all actives have a fitted effect of over 60% in size
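Quantitative HTS format; Huh7 Rab9-luciferase reporter cells (1500/well) receive compound 2 h post-plating, incubate 24 h at 37 °C, then get luciferase reagent for 10 min before luminescence reading.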
NPC1 prom act – activates the NPC1 promoter; Huh7 NPC1 promoter luciferase reporter, 24 h; Potency, µM (highest dose often 9.22 µM), for the others: top-dose activation, actives largely listed as activators; 2.4% of 320,000 active; note: % of control where 0% means no effect; nearly all actives have a fitted effect of over 60% in size
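Cells: Huh7 expressing luciferase under the NPC1 promoter, 1500/well. Seeded 2 h, compound added, incubated 24 h at 37 °C. Luciferase reagent, 10 min ambient, then luminescence.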
Starred values were filed as active, the others as inactive; ! = a repeat was not active; [ ] = another dose, or the depositor's remark. Compounds with a hit are over-represented: about 7.3% of the library has one in this group of screens. Calls come from the whole dose curve; as a rule, active = well fitted curve in the direction sought with a large enough effect; inconclusive = small, poorly fitted or top-dose-only effect, or another doubt; inactive = no such curve, though single readings can be large; an effect the other way counts as inactive or inconclusive. Potency is the fitted concentration of half-maximal effect.

Oc1ccccc1-c1csc(-c2ccccc2)n1 was read as FLuc counter 5.4µM*, ELG1 genotox -11%, SMN2 splice enh inconclusive, KinaseGlo FLuc -21%, Rab9 promoter act inconclusive and NPC1 prom act -5%.
O=C(NOCc1ccccc1)c1ccc([N+](=O)[O-])cc1 was read as FLuc counter 3.8µM*, ELG1 genotox inconclusive, Rab9 promoter act 1.3µM* and NPC1 prom act inconclusive.
`CCc1ccccc1NC(=O)N1CCN(c2cc(-c3noc(C)n3)ccc2C)CC1` gave FLuc counter 1%.
`Cc1cc2sc(NC(=O)c3ccco3)nc2cc1Cl` gave FLuc counter 1.3µM*, ELG1 genotox inconclusive, Rab9 promoter act 1.1µM* and NPC1 prom act 1.4µM*.
Screening Cc1cccc(C)c1OCc1cc(C(=O)N2CCCCCCC2)no1 returned FLuc counter inconclusive, ELG1 genotox 4%, Rab9 promoter act 23% and NPC1 prom act 15%.
O=C(CCS(=O)(=O)c1nc(-c2ccc3c(c2)OCO3)cc(C(F)(F)F)n1)Nc1ccccc1C(F)(F)F was read as FLuc counter 6% and SMN2 splice enh -9%.
O=[N+]([O-])c1ccc(O)c(/C=N/Nc2ccccc2Cl)c1 was read as FLuc counter 4.8µM*, ELG1 genotox inconclusive, SMN2 splice enh 13µM*, KinaseGlo FLuc -3%, Rab9 promoter act inconclusive and NPC1 prom act 1.4µM*.
`COc1cccc(Cn2c(CNS(=O)(=O)c3ccc(F)c(Cl)c3)nc3cccnc32)c1` gave FLuc counter 1%.
`Cc1nc(NC(=O)c2cnccn2)ccc1Br` gave FLuc counter 8.5µM*, ELG1 genotox inconclusive, Rab9 promoter act 2µM* and NPC1 prom act 2.8µM*.
COc1ccc(OC)c(NC(=O)c2cnn(-c3ccc(C)cc3)c2C2CCNCC2)c1 was read as FLuc counter -4%.
COc1ccccc1C(=O)N/N=C/c1ccc2c(c1)OCO2 was read as FLuc counter 11µM*, ELG1 genotox inconclusive, Rab9 promoter act inconclusive and NPC1 prom act 2.8µM*.
For Cc1cc(C)c(Cn2c(C)c(CNCCCc3ccccc3)c(C(=O)O)c2C)c(C)c1 the results were FLuc counter 0% and SMN2 splice enh 25%.
`CCCOC(=O)CSc1nnc(-c2ccc(Cl)cc2Cl)o1` gave FLuc counter 15µM*, ELG1 genotox 1%, SMN2 splice enh -4%, KinaseGlo FLuc -3%, Rab9 promoter act -1% and NPC1 prom act 2%.
Screening Cc1cc(COc2ccccc2OCc2cc(C)no2)on1 returned FLuc counter 1%, ELG1 genotox -4%, SMN2 splice enh 1%, KinaseGlo FLuc 0%, Rab9 promoter act -3% and NPC1 prom act 3%.
For C=CCc1cccc(/C=N/NC(=O)c2ccccc2OC)c1O the results were FLuc counter 13µM*, ELG1 genotox inconclusive, SMN2 splice enh -102%, KinaseGlo FLuc 3%, Rab9 promoter act -3% and NPC1 prom act 24%.
`COc1cccc(/C=C/C(=O)Nc2ccc3[nH]c(=O)[nH]c3c2)c1` gave FLuc counter 9.5µM*, ELG1 genotox -1%, SMN2 splice enh inconclusive, KinaseGlo FLuc 1%, Rab9 promoter act 15% and NPC1 prom act -1%.
CC(C)c1nnc(NC(=O)c2cccs2)s1 was read as FLuc counter 13µM*, ELG1 genotox 4.1µM*, SMN2 splice enh 14µM*, KinaseGlo FLuc -10%, Rab9 promoter act 2.5µM* and NPC1 prom act 2.8µM*.
CCc1ccc(C(=O)COC(=O)c2n[nH]c3ccccc23)cc1 was read as FLuc counter 3µM*, ELG1 genotox 18%, SMN2 splice enh -12%, KinaseGlo FLuc -4%, Rab9 promoter act 0.89µM* and NPC1 prom act 1.8µM*.
For CCCCC/C=C\C[C@@H](O)/C=C/C=C\CCC(=O)O the results were SMN2 splice enh -1% and KinaseGlo FLuc 0%.
COCCNC(=O)c1c(NC(=O)Cc2coc3cc(C)ccc23)sc2c1CCCC2 was read as FLuc counter inconclusive and SMN2 splice enh -20%.
O=c1c2ccccc2nc2sc3ccccc3n12 was read as FLuc counter 5.4µM*, ELG1 genotox inconclusive, SMN2 splice enh 14µM*, KinaseGlo FLuc -7%, Rab9 promoter act 4µM* and NPC1 prom act 4µM*.
For O=C(Nc1cnccn1)c1csc2ccccc12 the results were FLuc counter 19µM*, ELG1 genotox inconclusive, SMN2 splice enh inconclusive, KinaseGlo FLuc -3%, Rab9 promoter act inconclusive and NPC1 prom act 25%.
For COc1ccc2cc3cc(C(=O)N4CCN(c5ccccc5)CC4)oc3nc2c1 the results were FLuc counter inconclusive, ELG1 genotox -1%, SMN2 splice enh -41%, KinaseGlo FLuc -5%, Rab9 promoter act -1% and NPC1 prom act -1%.
Screening Cc1cc(C)cc(-n2ccnc2SCC(=O)Nc2ccccc2F)c1 returned FLuc counter 0%.
For CN(C)c1ccc(Nc2nc3ccccc3n3nnnc23)cc1 the results were FLuc counter 6.7µM* and SMN2 splice enh -9%.
For O=c1oc2ccccc2c2oc3cc(O)c(O)cc3c12 the results were FLuc counter 21µM*, ELG1 genotox inconclusive, SMN2 splice enh -3%, KinaseGlo FLuc 1%, Rab9 promoter act 15% and NPC1 prom act 11%.
`COc1ccc(/C=C(/CC(=O)NCc2ccc(Cl)cc2)c2nc3ccccc3s2)cc1` gave FLuc counter -18%, ELG1 genotox 16%, SMN2 splice enh -13%, KinaseGlo FLuc 3%, Rab9 promoter act -4% and NPC1 prom act 4%.
Cc1cccc(N2CCN(C(=O)c3ccc(NC(=O)c4nsc5ccccc45)cc3)CC2)c1C was read as FLuc counter 6µM*.
For COC(=O)c1ccc(C(=O)OC)c(NC(=O)c2ccc(-c3ccccc3)s2)c1 the results were FLuc counter 0% and SMN2 splice enh inconclusive.
`Nc1ccccc1C(=O)/C=C/c1ccc2c(c1)OCO2` gave FLuc counter 3.4µM*, ELG1 genotox inconclusive, SMN2 splice enh inconclusive, KinaseGlo FLuc 10µM*!, Rab9 promoter act 3.2µM* and NPC1 prom act 3.2µM*.
Screening c1ccc(OCCCn2nnc(-c3cccnc3)n2)cc1 returned FLuc counter -3%, ELG1 genotox 6%, SMN2 splice enh -11%, KinaseGlo FLuc 4%, Rab9 promoter act 1% and NPC1 prom act -6%.

Source: PubChem BioAssay (National Center for Advancing Translational Sciences (NCATS))
